According to ChEMBL document CHEMBL1157539, “Thousands of chemical starting points for antimalarial lead identification” (Nature, 2010):

Experiments:
Format in all cases: functional
Plasmodium falciparum [1] = test: GSK_TCMDC: Inhibition of Plasmodium falciparum 3D7 in whole red blood cells, using parasite LDH activity as an index of growth. Test compounds present at 2uM
Plasmodium falciparum [2] = test: GSK_TCMDC: Inhibition of Plasmodium falciparum Dd2 in whole red blood cells, using parasite LDH activity as an index of growth. Test compounds present at 2uM
HepG2 = test: GSK_TCMDC: Percent inhibition of human HepG2 cell line. Test compounds present at 10uM.

| SMILES | Inhibition (Plasmodium falciparum [1]) [%] | Inhibition (Plasmodium falciparum [2]) [%] | Inhibition (HepG2) [%] |
| --- | --- | --- | --- |
| O=C(Nc1cccc(Cl)c1N1CCOCC1)C(Cl)(Cl)Cl | 96 | 95 | 3 |
| CC(=O)N(C)C1CCN(Cc2ccc(-c3ccc(-c4nc5cc(F)ccc5[nH]4)s3)cc2)C1.O=C(O)C(F)(F)F (stereo unspecified) | 98 | 22 | 46 |
| COc1ccc(Cl)cc1N1CCN(CCCNC(=O)c2ccc(-c3nc4cc(Cl)c(C)cc4[nH]3)s2)CC1 | 100 | 97 | 0 |
| COc1cc(NC(=O)CCCN2CCN(c3cccc(Cl)c3Cl)CC2)ccc1N1CCN(C(C)C)CC1.Cl | 99 | 59 | 31 |
| CC(=NNC(S)=NCCc1ccccc1)c1ccccn1 | 100 | 99 | 73 |
| Cl.OC(c1cc(C(F)(F)F)nc2c(F)cccc12)C1CCCCN1 (stereo unspecified) | 98 | 74 | 0 |
| COc1ccc2nccc([C@@H](O)CN3CCC(NCc4cc5ccccc5[nH]4)CC3)c2c1.CS(=O)(=O)O | 92 | 41 | 75 |
| CCCCCN1CCC(NS(=O)(=O)c2ccc(C(=O)Nc3cccc(C(F)(F)F)c3)cc2)C1.O=C(O)C(F)(F)F (stereo unspecified) | 94 | 0 | 14 |
| CCCCOc1ccc(/C=C/c2ccc(-c3c(C)[nH]c(C)c(Cl)c3=O)s2)cc1 | 97 | 96 | 0 |
| Cc1ccccc1CN1CCCN(Cc2ccc(C(=O)Nc3ccc(Cl)cc3)cc2)CC1.O=C(O)C(F)(F)F | 93 | 15 | 48 |
| O=C(/C=C/c1ccc(Cl)c(Cl)c1)NCCCCCCN1CCN(C(=O)Nc2cc(F)cc(F)c2)CC1 | 86 | 0 | 23 |
| COc1ccc2c(=NN=Cc3cccc(C)n3)cc(-c3ccccc3)[nH]c2c1 | 97 | 25 | 0 |
| COc1cccc2cc(C(=O)N[C@@H](CC(C)C)C(=O)N[C@H](/C=N/NC(=O)OC(C)(C)C)CC(=O)OC(C)(C)C)oc12 | 85 | 57 | 4 |
| CCN(CC)CCN(Cc1ccc(-c2ccc(C(F)(F)F)cc2)cc1)C(=O)Cn1c(CCc2ccc(F)c(F)c2F)nc(=O)c2cccnc21.O=C(O)C(O)C(O)C(=O)O | 89 | 20 | 29 |
| Cc1[nH]c(C)c(-c2ccc(OCCSc3ccncc3)cc2)c(=O)c1Br | 95 | 95 | 0 |
| NC1CCN(Cc2ccc(-c3ccc(-c4nc5cc(F)ccc5[nH]4)cc3)cc2)C1.O=C(O)C(F)(F)F (stereo unspecified) | 98 | 99 | 41 |
| CC(=O)COc1c(C2CCN(CCCCNC(=O)c3ccc(-c4ccc(C(F)(F)F)cc4)cc3)CC2)ccc2c1CCCC2 | 99 | 53 | 100 |
| CC1(C)N=C(N)N=C(N)N1OCc1cc2ccccc2cc1CON1C(N)=NC(N)=NC1(C)C | 92 | 51 | 0 |
| Br.COc1nc(-n2ccc(=N)cc2)nc2ccccc12 | 90 | 45 | 15 |
| COc1ccc2nccc(N3CCC(NCCNS(=O)(=O)c4ccc5c(c4)NC(=O)CS5)C3)c2n1.Cl (stereo unspecified) | 97 | 18 | 12 |
| O=C(NCCN1CCCCC1)N1CCCN(c2ncnc3cc(-c4ccccc4)sc23)CC1.O=C(O)C(F)(F)F | 89 | 80 | 2 |
| COc1ccc2nccc([C@@H](O)CN3CCC(NCc4cc5sccc5nc4C(F)(F)F)CC3)c2c1.O=C(O)C(=O)O | 89 | 67 | 22 |
| COCCN1CCN(Cc2ccc(-c3cccc(-c4nc5ccccc5[nH]4)c3)cc2)CC1.O=C(O)C(F)(F)F | 93 | 10 | 32 |
| Cn1nc(-c2ccc(NC(=O)Nc3cc(C(F)(F)F)ccc3F)cc2)c2cnc(NCCCCN3CCCC3)nc21.O=C(O)C(F)(F)F | 98 | 74 | 88 |
| CC(C)(CNCCOc1ccc(Cl)cc1)c1nc(-c2ccnc(N)n2)c(-c2ccc(Cl)c(O)c2)[nH]1.Cl | 97 | 19 | 45 |
| O=S(=O)(Nc1cccc(CCN2CCC(N3CCCCC3)CC2)c1)c1ccc2c(c1)OCCO2 | 91 | 5 | 8 |
| Cc1cccc2nc(-c3cccc(-c4cccc(C(=O)N5CCCCC5CN5CCC(O)C5)c4)c3)[nH]c12 (stereo unspecified) | 89 | 71 | 19 |
